Results published in PubChem BioAssay AID1345083 (National Center for Advancing Translational Sciences (NCATS), 2018).
About 6,200 (6.6%) of roughly 94,000 compounds were called active. A call without a number means that no potency is given here. Not shown: some 31% with an inconclusive outcome. Calls follow the shape of the dose curve; as a rule, active = well fitted inhibition curve with a large enough effect; inconclusive = small, poorly fitted or top-dose-only effect; inactive = flat fitted curve, though single readings scatter. This excerpt belongs to a sample that is enriched for actives.

experiment: Cytotoxic Profiling in HEK 293 Cell Line of Diverse Libraries Using Quantitative High-Throughput Screening; details: HEK 293 viability, ATP luminescence (CellTiter-Glo), 48-72 h; series mostly up to 115 µM; also: nearly all actives have a fitted effect of over 60% in size
Summary of the method: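 Pintool-delivered compounds were incubated with HEK 293 cells (250 cells/well) at 37 degree Celsius for 48 or 72 hr. ATP-dependent luminescence (CellTiter-Glo) then reported remaining viable cells.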
Potency is read from the fitted curve at half-maximal effect.

SMILES | Potency
Cc1nc(C)c(C(=O)N2CCC3(CC2)CC(N2CCCC2)CCO3)s1 (stereo not drawn) | inactive
Cc1cccc(OCC(=O)N2CCCC(n3cc(-c4noc(C)n4)nn3)C2)c1 (stereo not drawn) | inactive
CN1C(=O)CS(=O)(=O)C12CCN(C(=O)C1(c3ccccc3)CC1)CC2 | inactive
COc1ccccc1CN1CCc2nc(C3CC3)nc(-c3ccc(O)cc3)c2CC1 | 44.7 µM (active)
C1CCC(COCCc2noc(C3CNC3)n2)C1 | 6.31 µM (active)
Cc1ccc(-c2cc(C(=O)N3CCOCC3)c3cnn(C)c3n2)c(C)c1 | inactive
CCOCC(=O)N[C@@H]1c2ccccc2C2(CCNCC2)[C@H]1OC | inactive
O=C(c1cccnc1)N1C[C@@H](F)[C@@H](OCc2nc3ccc(C(F)(F)F)cc3[nH]2)C1 | inactive
O=C(NCc1cccnc1)C1CCCN(c2ccnc3ccnn23)C1 (stereo not drawn) | inactive
O=C(O)[C@@H]1CN(C(=O)CCCn2cncn2)C[C@H]1c1ccc2c(c1)OCO2 | inactive
COc1ccc(C(=O)N2CCC(n3cc(-c4nc(C)no4)nn3)CC2)c(OC)c1 | inactive
Cc1ccc2c(n1)N(C)[C@H](CO)CCN(Cc1ccccc1C)C2 | 89.1 µM (active)
Cc1ccc(S(=O)(=O)N(C)CC2CCOCC2)cc1F | inactive
O=C(Cc1cccc(Cl)c1)N1CCC2(CC1)CN[S+](=O)([O-])c1cccnc1O2 | inactive
CN(C)c1ccc(C(=O)N2CCN3C(=O)N(Cc4ccccc4)C(=O)[C@H]3C2)cc1 | inactive
O=C1CC2(CCN(C(=O)C3CCN(C(=O)Cc4ccccn4)CC3)CC2)Oc2ccccc2N1 | inactive
CC(=O)N1CCC(N2CCOC[C@H]2c2ncc(-c3ccc(Cl)s3)[nH]2)CC1 | inactive
Cc1ccc(CCN2CCCCC23Cc2ccccc2CN(C(=O)CCCC(=O)O)C3)cc1 (stereo not drawn) | inactive
Cc1ccc(Cl)cc1NC(=O)N1C[C@@H](F)C[C@H]1C(=O)N1CCCCC1 | inactive
O=C1N2CCCC2CN1C1CCN(Cc2ccsc2)CC1 (stereo not drawn) | inactive
COCCNC(=O)[C@@H]1C[C@H](Oc2ccccc2)CN1C(=O)C1(c2ccccc2)CC1 | inactive

SMILES | Potency
Cc1nc(C)c(C(=O)N2CCCN(S(=O)(=O)c3ccccc3)CCC(=O)NCC2)s1 | inactive
O=C(NCc1cccnc1)c1cn2cc(-c3cccc(C(F)(F)F)c3)sc2n1 | 28.2 µM (active)
COc1ccc(S(=O)(=O)N2CCc3c(C(=O)NCc4ccncc4)cccc32)cc1 | 35.5 µM (active)
CC(C)(CC(=O)O)CC(=O)N[C@H]1CO[C@H]2[C@@H]1OC[C@@H]2n1nnnc1-c1ccccc1 | inactive
COc1cccc(CN2CCOC3CCN(C(=O)c4cccnc4)CC3C2=O)c1 (stereo not drawn) | inactive
COCCn1c(C)cnc1CC1CCN(C(=O)c2ccc(OC)cc2OC)CC1 | inactive
C=CCN(C)c1nc(C)nc2c1CCN(C(=O)N1CCOCC1)CC2 | inactive
CCn1nccc1C(=O)N1CCC2(CC1)CC(N(Cc1ccc(F)cc1)C1CC1)CCO2 (stereo not drawn) | 39.8 µM (active)
CN(C)c1ccc2ncc(Nc3ccccc3F)n2n1 | 112 µM (active)
CC1(C(=O)NCc2ccc3c(c2)OCO3)CCc2cnc(NCc3ccccc3)nc21 (stereo not drawn) | 70.8 µM (active)
COc1ccc(C(=O)N2CCN(Cc3ccccc3-c3ccc(C)c(Cl)c3)CC2)cc1 | inactive
O=C(NCCOc1ccccc1)c1nc2c(o1)CCN(CC1CCCCC1)CC2 | 100 µM (active)
CCCNC(=O)NC1CCN(C(=O)N2CC3CC(C2)[C@H]2CCCC(=O)N2C3)CC1 (stereo partly drawn) | inactive
CC(=O)c1ccc(NC(=O)O[C@@H]2CO[C@H]3[C@@H]2OC[C@@H]3Nc2nccc(-c3ccco3)n2)cc1 | 22.4 µM (active)
CC1(c2ccccc2)N(Cc2ncccn2)C(=O)OC12CCN(CCCc1ccccc1)CC2 (stereo not drawn) | inactive
N#Cc1ccc(CN2CCCC3(COc4ccccc4[S+](=O)([O-])N3)C2)cc1 (stereo not drawn) | inactive
O=C(C1CCc2nnc(C3CCN([S+](=O)([O-])c4ccccc4)CC3)n21)N1CCOCC1 (stereo not drawn) | inactive
C=CCCCC(=O)Nc1ccc(NC(=O)C(C)(C)C)c(OC)c1 | inactive
O=C1CCCCC(CNC(=O)c2cccc(F)c2)N1 (stereo not drawn) | inactive
O=C(c1ccc2c(c1)OCO2)N1CCN(c2ccc(Cl)nn2)C(=O)C1 | inactive
CN(C)C(=O)N1CCCC(C(=O)N2CCC(N3Cc4cccn4C3=O)CC2)C1 (stereo not drawn) | inactive

SMILES | Potency
CC1(C(=O)N2CCN(Cc3ccccc3)CC2)CCOCC1 | inactive
Cn1nc(C2CCCN2C(=O)NC2CCCCC2)n(Cc2ccccc2)c1=O (stereo not drawn) | inactive
COCC1CN(C2CCC2)CC12CCN(C(=O)C1CCN(C(C)=O)CC1)CC2 (stereo not drawn) | inactive
COc1ccccc1N1CCCc2ncc(C(=O)N3CCCC[C@@H]3c3ccccc3)cc21 | 89.1 µM (active)
COc1ccc(C2(C(=O)N3CCC4(CC3)NCCc3c4[nH]c4ccccc34)CC2)cc1 | 35.5 µM (active)
O=c1[nH]c(N2CCOCC2)nc2c1CCN(Cc1cccc(F)c1)CC2 | inactive
COc1cccc(CN2CCN(C(=O)c3cnc4ccccn4c3=O)CC2=O)c1 | inactive
Cc1nn2c(c1-c1ccccc1C(C)C)N(C(=O)c1cnccn1)CCC2 | inactive
Cc1noc(C)c1[S+](=O)([O-])N1CCCC(C(=O)N2CCC(c3ccccc3)CC2)C1 (stereo not drawn) | 44.7 µM (active)
Cc1noc(C)c1[S+](=O)([O-])N1CCC(C(=O)N2CCC(c3nc4ncccc4[nH]3)CC2)CC1 | inactive
CN(C)CCNC(=O)[C@H]1C[C@@](C)(C(=O)O)N(C)[C@H]1c1ccc(Cl)cc1 | inactive
CS(=O)(=O)c1ccc(CN2CCC[C@H]2c2nc(-c3ccc(N4CCC(C(N)=O)CC4)nc3)no2)cc1 | inactive
O=C(N[C@@H]1CN(c2ncccn2)C[C@H]1CO)c1ccco1 | inactive
COC(=O)[C@H]1CCCN1C(=O)[C@@H]1C[C@@H](NS(=O)(=O)c2cccs2)CCN1C(=O)COCC(=O)O | inactive
CC(C)NC(=O)C1CCc2nnc(CNC(=O)c3ccc(Cl)cc3Cl)n21 (stereo not drawn) | inactive
CNC(=O)c1cc(C)nc2onc(C3CCCN3C(=O)Cc3ccc(F)cc3)c12 (stereo not drawn) | inactive
COCc1cc(=O)n(CC(=O)Nc2ccc(Cl)cc2)c(N2CCOCC2)n1 | inactive
CC(C)(C)c1coc([C@@H]2COCCN2Cc2ccc(F)cc2)n1 | inactive
CN1Cc2ncnc(NCc3cccs3)c2CN(c2ccccc2)C1=O | inactive
Fc1ccc(CN2CCOC[C@H]2c2ncc(-c3cccnc3)[nH]2)cc1 | inactive
COc1ccc(CN2CCC[C@H]2c2nc(-c3ccc(N(C)C)nc3)no2)c(O)c1 | inactive
